The supplement of paper PMC9950053
Where a name gives a salt, the structure may show the parent alone.

test system: Danio rerio larvae (5 dpf); assay: habituation (activity change first vs second 5 min of 1-s interval sound, period 17) minus DMSO control (percentage points); higher = larger habituation measure than DMSO larvae; settings: 10 µM; exposure time: 3 h pre-incubation + 3 h imaging
Procedure: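 Wild-type 5 dpf zebrafish larvae (n=48 per drug, 96-well plates, 28.5 °C) were exposed to Tocris FDA-approved library compounds at 10 µM (0.1% DMSO) for 3 h before and 3 h during imaging. Images were taken every 6 s during visual (moving coloured lines) and acoustic stimuli, and larvae were tracked with the DeepLabCut-based Z-LaP Tracker. Each behavioural measure is the treated-group mean minus the DMSO vehicle control mean (n=844), in percentage points. This mapping covers compounds with 4-character plate codes.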

Structure (SMILES) | habituation
O=C(O)CCCc1ccccc1 [Sodium 4-Phenylbutyrate] | -2.16
O=C(NCC1CCCCN1)c1cc(OCC(F)(F)F)ccc1OCC(F)(F)F (stereo not given) [Flecainide acetate] | 0.225
CN1CC[C@@H](NC(=O)Nc2ccc(C#N)cc2)C[C@@H]1c1nc2ccccc2[nH]1 | -0.504
CCCCC1=NC2(CCCC2)C(=O)N1Cc1ccc(-c2ccccc2-c2nnn[nH]2)cc1 [Irbesartan] | -1.18
Clc1ccccc1C(c1ccccc1)(c1ccccc1)n1ccnc1 [Clotrimazole] | -2.1
NS(=O)(=O)Cc1noc2ccccc12 [Zonisamide] | 1.66
CC(=O)NC[C@H]1CN(c2ccc(N3CCOCC3)c(F)c2)C(=O)O1 [Linezolid] | -3.73
C=CC(=O)N1CCC[C@@H](n2nc(-c3ccc(Oc4ccccc4)cc3)c3c(N)ncnc32)C1 [Ibrutinib] | -7.32
CN1CC(=O)N2[C@H](c3ccc4c(c3)OCO4)c3[nH]c4ccccc4c3C[C@@H]2C1=O [Tadalafil] | -0.158
CC(=O)O[C@]1(C(C)=O)CC[C@H]2[C@@H]3C=C(C)C4=CC(=O)CC[C@]4(C)[C@H]3CC[C@@]21C [Megestrol Acetate] | -3.62
CCOC(=O)[C@H](CCc1ccccc1)N[C@H]1CCc2ccccc2N(CC(=O)O)C1=O [Benazepril hydrochloride] | 1.78
Nc1ccn([C@@H]2O[C@H](CO)[C@@H](O)C2(F)F)c(=O)n1 [Gemcitabine hydrochloride] | -1.55
CN1CCC[C@@H]1Cc1c[nH]c2ccc(CCS(=O)(=O)c3ccccc3)cc12 [Eletriptan hydrobromide] | 7.41
O=c1[nH]c(=O)n([C@H]2C[C@H](O)[C@@H](CO)O2)cc1C(F)(F)F [Trifluorothymidine] | 6.83
CC(C)Nc1cccnc1N1CCN(C(=O)c2cc3cc(NS(C)(=O)=O)ccc3[nH]2)CC1 [Delavirdine mesylate] | -5.18
COc1cccc2c1C(=O)c1c(O)c3c(c(O)c1C2=O)C[C@@](O)(C(=O)CO)C[C@@H]3O[C@H]1C[C@H](N)[C@H](O)[C@H](C)O1 [Doxorubicin hydrochloride] | 0.248
CC#C[C@]1(O)CC[C@H]2[C@@H]3CCC4=CC(=O)CCC4=C3[C@@H](c3ccc(N(C)C)cc3)C[C@@]21C [Mifepristone] | -3.13
COc1c(C)c2c(c(O)c1C/C=C(\C)CCC(=O)OCCN1CCOCC1)C(=O)OC2 [Mycophenolate mofetil] | 4.4
NS(=O)(=O)c1cc(C(=O)O)c(NCc2ccco2)cc1Cl [Furosemide] | 2.23
Cc1cccc(C)c1OCC(C)N (stereo not given) [Mexiletine hydrochloride] | 6.36

Structure (SMILES) | habituation
CCN(Cc1ccncc1)C(=O)C(CO)c1ccccc1 (stereo not given) [Tropicamide] | 2.39
CCOC(=O)[C@H](CCc1ccccc1)N[C@@H](C)C(=O)N1[C@H](C(=O)O)C[C@@H]2CCC[C@@H]21 [Ramipril] | 0.42
COc1cc2nc(N3CCN(C(=O)C4COc5ccccc5O4)CC3)nc(N)c2cc1OC (stereo not given) [Doxazosin mesylate] | 0.55
CS(=O)(=O)CCNCc1ccc(-c2ccc3ncnc(Nc4ccc(OCc5cccc(F)c5)c(Cl)c4)c3c2)o1 [Lapatinib] | -1.33
CN1CCN(CCCN2c3ccccc3Sc3ccc(Cl)cc32)CC1 [Prochlorperazine dimaleate] | -8.1
Cc1cccc(CN2CCN(C(c3ccccc3)c3ccc(Cl)cc3)CC2)c1 (stereo not given) [Meclizine dihydrochloride] | -12.4
Cc1cn([C@H]2C=C[C@@H](CO)O2)c(=O)[nH]c1=O [Stavudine] | -0.444
COc1ccc(C[C@@H](C)NC[C@H](O)c2ccc(O)c(NC=O)c2)cc1 [Arformoterol tartrate] | -3.57
CCc1ccc(CCOc2ccc(CC3SC(=O)NC3=O)cc2)nc1 (stereo not given) [Pioglitazone hydrochloride] | 0.765
CC1CNc2c(cccc2S(=O)(=O)N[C@@H](CCCNC(=N)N)C(=O)N2CC[C@@H](C)C[C@@H]2C(=O)O)C1 (stereo not given in full) [Argatroban] | -0.107
CCOC(=O)C1=C(COCCN)NC(C)=C(C(=O)OC)C1c1ccccc1Cl (stereo not given) [Amlodipine besylate] | -2.71
CC(C)CN(C[C@@H](O)[C@H](Cc1ccccc1)NC(=O)O[C@H]1CO[C@H]2OCC[C@H]21)S(=O)(=O)c1ccc(N)cc1 [Darunavir] | 0.657
CCC(C)(C)C(=O)O[C@H]1C[C@@H](C)C=C2C=C[C@H](C)[C@H](CC[C@@H]3C[C@@H](O)CC(=O)O3)[C@H]21 [Simvastatin] | -1.02
COc1ccccc1OCCNCC(O)COc1cccc2[nH]c3ccccc3c12 (stereo not given) [Carvedilol] | -0.0437
CN(CCOc1ccc(NS(C)(=O)=O)cc1)CCc1ccc(NS(C)(=O)=O)cc1 [Dofetilide] | 5.62
CCC(=O)O[C@]1(C(=O)SCF)[C@H](C)C[C@H]2[C@@H]3C[C@H](F)C4=CC(=O)C=C[C@]4(C)[C@@]3(F)[C@@H](O)C[C@@]21C [Fluticasone propionate] | 2.72
CC(C)n1c(/C=C/C(O)CC(O)CC(=O)O)c(-c2ccc(F)cc2)c2ccccc21 (stereo not given) [Fluvastatin sodium] | 2.02
C[C@@H](O[C@H]1OCCN(Cc2n[nH]c(=O)[nH]2)[C@H]1c1ccc(F)cc1)c1cc(C(F)(F)F)cc(C(F)(F)F)c1 [Aprepitant] | 1.46
CC(C)c1ccc2oc3nc(N)c(C(=O)O)cc3c(=O)c2c1 [Amlexanox] | -2.56
CC(C)c1nc(CN(C)C(=O)N[C@H](C(=O)N[C@@H](Cc2ccccc2)C[C@H](O)[C@H](Cc2ccccc2)NC(=O)OCc2cncs2)C(C)C)cs1 [Ritonavir] | -0.524
